Assay outcomes: PubChem BioAssay, National Center for Advancing Translational Sciences (NCATS)
HP1b binding inh – HTS for Inhibitors of HP1-beta Chromodomain Interactions with Methylated Histone Tails; Chromobox protein homolog 1 (Homo sapiens), P83916; AlphaScreen HP1-beta / biotin-H3K9me3 peptide binding; Potency, µM (highest dose often 114 µM), most hits filed as inhibitors; 0.56% of 390,000 active; AID 540317, 2011; also: nearly all actives have a fitted effect of over 70% in size
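Compound inhibition of the preformed complex between 50 nM HP1-beta and 50 nM biotinylated H3K9me3 peptide was read by AlphaScreen. Buffer was PBS pH 7.4 with 0.01% Tween-20. Incubations ran 30 min at room temperature, with 10 ug/mL donor/acceptor beads.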
JMJD2A Tudor inh – qHTS Assay for Inhibitors of JMJD2A-Tudor Domain. Lysine-specific demethylase 4A (Homo sapiens), O75164. AID 504339, 2011. AlphaScreen JMJD2A-Tudor / H3K4me3 peptide binding. 4.4% of 390,000 active. Potency, µM (series often up to 114 µM), most hits filed as inhibitors; also: nearly all actives have a fitted effect of over 50% in size
PLK1 PBD inh – qHTS for Inhibitors of PLK1-PDB (polo-like kinase 1 - polo-box domain): Primary Screen | Serine/threonine-protein kinase PLK1 (Homo sapiens), P53350 | Plk1 PBD binding of FITC phosphopeptide, fluorescence polarization | Potency, µM, actives largely listed as inhibitors | 2.8% of 360,000 active | AID 720504, 2013; also: series mostly up to about 57 µM; nearly all actives have a fitted effect of over 65% in size
GCN5L2 inh-1 – qHTS Assay for Inhibitors of GCN5L2; Histone acetyltransferase KAT2A (Homo sapiens), Q92830; GCN5L2 HAT assay, ThioGlo1 CoA-SH fluorescence; Potency, µM (highest dose often 58.9 µM), usual class: inhibitors; 0.21% of 390,000 active
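Enzyme at 20nM final was mixed with library compounds for 15 min at room temperature. Peptide H3(1-25) at 75uM, acetyl-CoA at 70uM and ThioGlo1 at 50uM were then added. Plates were read immediately and after 20 min (Ex340nm/Em540nm).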
BAZ2B inh – qHTS Assay for Inhibitors of BAZ2B. AID 504333, 2011. 4.4% of 360,000 active. Potency, µM (titrated, usually from 114 µM), hits mostly inhibitors. AlphaScreen BAZ2B-H3K14Ac peptide displacement; also: nearly all actives have a fitted effect of over 60% in size
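Protein-peptide AlphaScreen: BAZ2B 50 nM, b-H3K14Ac 50 nM, 1x PBS pH 7.4 + 0.01% Tween-20. Preincubation 30 min RT; cpd 30 min RT (top 110 uM); beads 20 min RT, light-protected.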
PI5P4Ka inh – qHTS for Inhibitors of phosphatidylinositol 5-phosphate 4-kinase (PI5P4K) | Phosphatidylinositol 5-phosphate 4-kinase type-2 alpha (Homo sapiens), P48426 | PI5P4Kalpha enzyme, ADP-Glo luminescence, 60 min; stronger effect = lower value | max response, % | 1.2% of 330,000 active | AID 652105, 2013; active = max response of -50% or lower; inconclusive = between -30% and -50%; inactive = -30% or higher; also: value at the top dose of about 77 µM
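Compounds were pin-transferred onto PI5P4Kalpha and substrate in HEPES pH 7.4 buffer with EGTA, CHAPS and 5% DMSO. ATP (5 microM final) started the reaction, which ran 60 minutes at room temperature before ADP-Glo detection.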
GCN5L2 inh-2 – qHTS Assay for Inhibitors of GCN5L2: Hit confirmation; shares compounds with GCN5L2 inh-1; GCN5L2 HAT, ThioGlo1 CoA fluorescence, 20 min; Potency, µM, actives largely listed as inhibitors; 70% of 140 active; AID 588347, 2011
ME-1 prolif – qHTS Assay for Compounds Blocking the Interaction Between CBF-beta and RUNX1 for the Treatment of Acute Myeloid Leukemia: ME-1 cellular proliferation. ME-1 cell proliferation, ATP luminescence, 48 h. shares compounds with BAZ2B inh. 20% of 140 active. Potency, µM (top dose mostly 56.1 µM), actives largely listed as inhibitors
Large screens that a line does not name were inactive (follow-up assays come after a bar, where shown). An excerpt weighted towards active compounds, which were near 7% of everything screened. Unless noted, calls follow the shape of the dose curve; as a rule, active = well fitted curve in the direction sought with a large enough effect; inconclusive = small, poorly fitted or top-dose-only effect, or another doubt; inactive = no such curve, though single readings can be large; an effect the other way counts as inactive or inconclusive.

NC(Cc1cc(O)c(O)cc1O)C(=O)O (stereo unspecified)	GCN5L2 inh-1 0.631µM, BAZ2B inh 0.891µM (no result: HP1b binding inh, JMJD2A Tudor inh, PLK1 PBD inh, PI5P4Ka inh) | ME-1 prolif inactive
O=C(c1ccc(N2CCCCC2)c([N+](=O)[O-])c1)N1CCC2(CC1)OCCO2	none
CC(C)[C@H]1C(=O)N2CCC[C@H]2[C@]2(O)O[C@](NC(=O)[C@@H]3C=C4c5cccc6[nH]cc(c56)C[C@H]4N(C)C3)(C(C)C)C(=O)N12	PLK1 PBD inh inconclusive, BAZ2B inh inconclusive | ME-1 prolif inactive
CCCCCc1cc(O)c2c(c1)OC(C)(C)C1CC=C(C)CC21 (stereo unspecified)	none (no result: HP1b binding inh, JMJD2A Tudor inh, PLK1 PBD inh, BAZ2B inh, PI5P4Ka inh)
CNCC/C=C\c1cccnc1	none (no result: HP1b binding inh, JMJD2A Tudor inh, PLK1 PBD inh, BAZ2B inh, PI5P4Ka inh)
C=CCN1C(=O)/C(=C/c2ccc(N3CCOCC3)o2)C(=O)NC1=S	BAZ2B inh inconclusive
CCCSP(=S)(OCC)Oc1ccc(Cl)cc1Cl (stereo unspecified)	none (no result: HP1b binding inh, JMJD2A Tudor inh, PLK1 PBD inh, BAZ2B inh, PI5P4Ka inh)
Brc1ccc2[nH]cc(/C=N/N3CCCCC3)c2c1	HP1b binding inh inconclusive, JMJD2A Tudor inh 50.1µM, BAZ2B inh 44.7µM
Cc1cc(C(C#N)c2ccc(Cl)cc2)c(Cl)cc1NC(=O)c1cc(I)cc(I)c1O (stereo unspecified)	JMJD2A Tudor inh 50.1µM, PLK1 PBD inh inconclusive, GCN5L2 inh-1 10µM, BAZ2B inh 44.7µM, PI5P4Ka inh -54.9 | GCN5L2 inh-2 inconclusive
On1ccccc1=S	HP1b binding inh inconclusive, JMJD2A Tudor inh 3.5µM, PLK1 PBD inh inconclusive, GCN5L2 inh-1 13µM, PI5P4Ka inh -100
O=C(O)CCCCC1SCC2NC(=O)NC21 (stereo unspecified)	HP1b binding inh inconclusive, JMJD2A Tudor inh 11.2µM, BAZ2B inh 0.794µM | ME-1 prolif inactive
C=C1[C@@H](C)[C@H]2[C@H](Cc3ccccc3)NC(=O)[C@]23[C@H](OC(C)=O)/C=C/[C@](C)(O)C(=O)[C@@H](C)C/C=C/[C@H]3[C@@H]1O	none (no result: HP1b binding inh, JMJD2A Tudor inh, PLK1 PBD inh, BAZ2B inh, PI5P4Ka inh)
C[C@H](NC(=O)[C@@H](N)Cc1ccc(O)cc1)C(=O)N[C@@H](Cc1ccccc1)C(=O)NCC(=O)N[C@@H](Cc1ccc(O)cc1)C(=O)N1CCC[C@H]1C(=O)N[C@@H](CO)C(N)=O	none (no result: HP1b binding inh, JMJD2A Tudor inh, PLK1 PBD inh, BAZ2B inh, PI5P4Ka inh)
CN1C[C@H](C(=O)N[C@@]2(C)O[C@@]3(O)C4CCCN4C(=O)C(Cc4ccccc4)N3C2=O)C[C@H]2c3cccc4[nH]cc(c34)C[C@H]21 (stereo partly specified)	none (no result: HP1b binding inh, JMJD2A Tudor inh, PLK1 PBD inh, BAZ2B inh, PI5P4Ka inh)
COC(=O)C(O)(c1c[nH]c2ccccc12)C(F)(F)F (stereo unspecified)	none
NCCc1cc(O)c(O)cc1O	HP1b binding inh 28.2µM, JMJD2A Tudor inh 10µM, PLK1 PBD inh 15µM, GCN5L2 inh-1 inconclusive, PI5P4Ka inh -75.6 (no result: BAZ2B inh) | ME-1 prolif inconclusive
CCC(=O)OC1(c2ccccc2)CCN(C)CC1C (stereo unspecified)	JMJD2A Tudor inh inconclusive, PLK1 PBD inh 23.8µM
CC1C(=O)OC2O[C@]3(C)CC[C@H]4C(C)CCC1[C@]24OO3 (stereo partly specified)	none (no result: HP1b binding inh, JMJD2A Tudor inh, PLK1 PBD inh, BAZ2B inh, PI5P4Ka inh)
CN1C(=O)C(=Cc2ccc(OCC(=O)Nc3ccccc3)cc2)C(=O)N(C)C1=O	PLK1 PBD inh 7.5µM
